NRP1-CendR mod: NRP-1/CendR interaction modulation. O14786. FAM-RPARPAR peptide binding to NRP-1, fluorescence polarization. inhibition, % at 25 µM. hit rate 0.85% among 360,000;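 active = inhibition or corrected inhibition above about 18%, plus a signal ratio from 0.5 to 1.5, limit read from the data, passing the limit was not always enough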
ADAM10 inh: inhibitors of human ADAM10; O14672; recombinant ADAM10, EDANS/DABCYL FRET peptide cleavage, 3 h; inhibition, % at 7 µM; hit rate 0.62% among 370,000; AID 720582;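 active = inhibition above a per-campaign cutoff equal to the mean of compounds falling between control-based bounds plus 3 SD, cut at about 20% in these data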;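 note: 0% = DMSO wells while the 100% control is not disclosed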
Target sequence (O14672 214-748 limits assumed): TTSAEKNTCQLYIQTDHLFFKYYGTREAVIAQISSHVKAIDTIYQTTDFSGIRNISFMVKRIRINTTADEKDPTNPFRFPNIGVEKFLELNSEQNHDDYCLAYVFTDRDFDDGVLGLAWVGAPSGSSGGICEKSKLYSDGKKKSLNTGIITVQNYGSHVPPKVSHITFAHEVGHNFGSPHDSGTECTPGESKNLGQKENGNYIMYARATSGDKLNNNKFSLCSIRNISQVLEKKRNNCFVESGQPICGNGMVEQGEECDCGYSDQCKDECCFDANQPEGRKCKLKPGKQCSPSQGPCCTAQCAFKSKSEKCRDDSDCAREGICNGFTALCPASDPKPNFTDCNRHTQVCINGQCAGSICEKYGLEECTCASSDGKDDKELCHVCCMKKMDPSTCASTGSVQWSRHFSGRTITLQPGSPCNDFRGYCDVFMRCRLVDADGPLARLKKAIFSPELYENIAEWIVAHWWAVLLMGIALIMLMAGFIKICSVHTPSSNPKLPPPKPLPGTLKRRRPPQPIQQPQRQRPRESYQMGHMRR
APOBEC3A inh: blocks human APOBEC3A ssDNA deamination; inhibition, % at 20 µM; hit rate 0.41% among 330,000; recombinant A3A, FAM/TAMRA ssDNA deamination fluorescence; P31941;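 active = at least 40% inhibition at 20 µM here, with at most 30% in a related deaminase screen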;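 note: plate controls were A3A with DMSO for no effect and wells lacking A3A enzyme for full effect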
ADAM17 inh: inhibits human ADAM17; P78536; recombinant ADAM17, EDANS/DABCYL FRET peptide cleavage; inhibition, % at 6.95 µM; hit rate 0.83% among 370,000; AID 720648;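 active = inhibition above the mean of compounds lying between control limits plus 3 SD, set per campaign, cut at about 8.5% in these data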;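 note: 0% = DMSO-only wells as the low control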
A3G deaminase: inhibitors of human APOBEC3G DNA deaminase; inhibition, % at 20 µM; AID 493012; hit rate 0.28% among 330,000; recombinant A3G, ssDNA deamination FAM/TAMRA fluorescence; Q9HC16;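 active = inhibition of at least 40% at 20 µM, with no more than 30% in the related APOBEC3A deaminase screen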;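 note: plate controls were DMSO wells with A3G for no effect and wells lacking A3G enzyme for full effect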
A3G conf: APOBEC3G (human) deaminase inhibition, confirmed; shares compounds with A3G deaminase; recombinant A3G ssDNA deaminase, UDG/FAM-TAMRA fluorescence; inhibition, % at 20 µM; hit rate 72% among 890; AID 493152;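 active = inhibition reaching a set limit in any replicate at 20 µM, the limit being 80% of the first screen's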
UDG ctr A3G: inhibits E. coli UDG, flagging false APOBEC3G inhibitors; shares compounds with A3G deaminase; UDG counterscreen, FAM/TAMRA oligo fluorescence; inhibition, % at 20 µM; 710 tested, under 10 active;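 active = compounds giving 40% or more inhibition at 20 µM in any one of the three replicates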;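 note: plate controls were DMSO wells with UDG and oligo for no effect and DMSO wells lacking both for full effect; inhibitors lower the FAM signal released by uracil excision and alkaline cleavage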
Active calls of the source: *; · = no result given. An excerpt weighted towards active compounds, which were near 2.4% of everything screened.

SMILES | NRP1-CendR mod | ADAM10 inh | APOBEC3A inh | ADAM17 inh | A3G deaminase | A3G conf | UDG ctr A3G
CCC(=O)NC1=C(Cl)C(=O)C(NC(=O)CC)=C(Cl)C1=O | -3 | 3 | -4 | 1 | 87* | 96* | -2
CN1CCN(C(=S)C(=O)Nc2ccc(Br)cc2)CC1 | -9 | 2 | 6 | -4 | 80* | 70* | -2
COc1ccc(-c2noc(CNC(=O)c3ccc4c(c3)OCO4)n2)cc1 | -11 | -3 | 1 | 2 | -6 | · | ·
O=C(Cc1ncon1)Nc1ccc(F)c(F)c1F | 1 | 3 | 0 | -1 | 66* | 4 | ·
CC(/C=N/n1c(-c2ccco2)n[nH]c1=S)=C\c1ccco1 | -15 | 1 | 17 | 2 | 62* | 58* | -3
S=c1[nH]nc(-c2ccco2)n1/N=C/c1c(Cl)cccc1Cl | -11 | 2 | -6 | -4 | 43* | 71* | 6
O=C(NCC1COCCO1)C1CCN(S(=O)(=O)c2cccc3ccccc23)CC1 (centres undefined) | · | -5 | · | 4 | · | · | ·
CCCCOC(=O)C1=C(C)N(C)C(=O)NC1c1cc2c(cc1Br)OCO2 (centres undefined) | -1 | 0 | · | -3 | · | · | ·
COC(=O)[C@]12C[C@H](CC(=O)NCCC(C)C)C(=O)N(Cc3ccc4c(c3)OCO4)C1=C[C@H](COCc1ccccc1)O[C@@H]2C | · | 8 | · | 5 | · | · | ·
O=C(COC(=O)C1CCC1)Nc1ccc(OC(F)F)cc1 | -6 | -2 | -3 | -6 | -5 | · | ·
Nc1c(C(=O)N2CCOCC2)sc(=S)n1-c1ccccc1 | -3 | 2 | 0 | 0 | 52* | 31* | -4
O=C(Nc1cc(S(=O)(=O)N2CCOCC2)ccc1N1CCCCC1)c1ccc(Cl)cc1 | 0 | 17 | 3 | 5 | 59* | 68* | -1
Cc1ccc(-c2n[nH]c3c2C(c2ccccc2)N(c2ccc(C(=O)O)cc2)C3=O)cc1 (centres undefined) | -20 | -9 | -8 | -1 | 74* | 3 | 3
CCN(CC)c1ccc(NC(=O)c2ccccc2)cc1S(=O)(=O)Nc1ccccc1OC | 1 | 18 | 4 | 9.4* | 50* | 48* | 1
COP(N)(=O)C(CC(C)C)NC(=O)OCc1ccccc1 (centres undefined) | · | -5 | · | -2 | · | · | ·
COc1ccc(OC)c(CCNC(=O)Cn2sc3nc(C)cc(C)c3c2=O)c1 | · | · | 0 | · | 63* | 78* | ·
CCOC(=O)c1sc(NC(=O)C(C)C)c(C#N)c1C | -4 | -3 | 3 | -5 | 57* | 64* | -3
COc1cccc(CNc2ncc(Br)cc2Br)c1O | 12 | 15 | -1 | 4 | -3 | · | ·
C[C@H]1CN([C@@H](C)CO)C(=O)CCCn2cc(nn2)CO[C@@H]1CN(C)S(=O)(=O)c1cn(C)cn1 | · | -13 | · | -7 | · | · | ·
Cc1cc(=S)[nH]c2c(C)cccc12 | 8 | -4 | -2 | -7 | 79* | -1 | -6
O=C(c1ccccc1)N1CCC(=O)N1c1ccccc1 | 9 | -7 | -2 | 0 | 40* | 4 | 6
C=C(C)C(=O)Nc1cccc(C2=NOC3(C2)C[C@@H](C(N)=O)N(C(=O)c2ccc(Cl)cc2)C3)c1 (some centres undefined) | · | · | 28 | · | 100* | 90* | 4
CCSc1nc2cc(S(=O)(=O)N3CCOCC3)ccc2o1 | 0 | -2 | 11 | 3 | 62* | 45* | 5
c1csc(-c2nn3c(Cn4cnc5ccccc54)nnc3s2)c1 | 0 | -8 | 5 | -8 | 53* | 38* | -4
CC(=O)Nc1cc2nc3ccccc3oc-2cc1=O | · | -10 | · | -1 | · | · | ·
SMILES | NRP1-CendR mod | ADAM10 inh | APOBEC3A inh | ADAM17 inh | A3G deaminase | A3G conf | UDG ctr A3G
CCOC(=O)c1ccc(N=c2ssnc2Cl)cc1 | 8 | 7 | 5 | 1 | 66* | 79* | 0
COC(=O)[C@H](CC(C)C)NC(=O)c1cc2c(cn1)[nH]c1ccccc12 | -5 | -88 | 1 | -33 | 58* | 63* | ·
O=[N+]([O-])c1ccccc1/C=C/C1Nc2cccc3cccc(c23)N1 | · | -4 | · | 0 | · | · | ·
CCCCN1CN2Cc3ccccc3C2CS1(=O)=O (centres undefined) | · | -7 | · | -4 | · | · | ·
Cc1cc(C)c2c(=O)n(CC(=O)NC3CCCC3)sc2n1 | 4 | -28 | -2 | -9 | 51* | 83* | -1
Cc1[nH]c(=S)c(C#N)c(C)c1CCC#N | 14 | -5 | -5 | -6 | 65* | 90* | -5
COc1cc(C2Nn3c(nnc3-c3ccccc3OC)S2)ccc1O (centres undefined) | 1 | -2 | -1 | 1 | 45* | 82* | -2
CC(C)c1ccc(S(=O)(=O)N2CCN(CC(O)CN3CCOCC3)CC2)cc1 (centres undefined) | 3 | -9 | -3 | -1 | -9 | · | ·
COCCOc1ccc(C(F)(F)F)cc1NC(=O)CN1C(=O)NC2(CCc3ccccc32)C1=O (centres undefined) | -8 | 3 | -5 | -1 | -5 | · | ·
N#Cc1c(-c2ccncc2)c2c([nH]c1=S)CCCC2 | -6 | -7 | -5 | -11 | 46* | 85* | -2
CCN1CCN(c2nc(-c3ccccc3Cl)nc3ccccc23)CC1 | -1 | -7 | -5 | -6 | 44* | -1 | -4
COC(=O)[C@]12C[C@H](CC(=O)NCc3cccc(C(F)(F)F)c3)C(=O)N(CCC3=CCCCC3)C1=C[C@H](COCc1ccccc1)O[C@@H]2C | · | -1 | · | 4 | · | · | ·
Cc1cc(-c2n[nH]c(=S)n2/N=C/c2sccc2C)n[nH]1 | -2 | 14 | -4 | 4 | 57* | 86* | 17
CCOC(=O)[C@@]12CCC3=C1N(CCC3)C(=O)[C@H](CC(=O)NCCCCc1ccccc1)C2 | · | -16 | · | -9 | · | · | ·
CCOC(=O)C[C@H]1c2ccc(C(F)(F)F)cc2S(=O)(=O)N1Cc1ccccc1 | 7 | 7 | 2 | 1 | 3 | · | ·
COCCNC(=S)N(CCc1c(C)[nH]c2ccc(Cl)cc12)Cc1cccs1 | 4 | 19 | 0 | 9 | -6 | · | ·
C=CCCC1CN(Cc2ccc(OC)cc2)S(=O)(=O)c2c(cccc2N2CCCC2)O1 (centres undefined) | · | 2 | · | 1 | · | · | ·
COc1ccc(OC)c2c1C(=O)C(Cl)=C(Cl)C2=O | -15 | -2 | -6 | -3 | 88* | 92* | -2
O=C(Nc1ccc2[nH]ccc2c1)c1cc(-c2ccc(Cl)cc2)nc2ccccc12 | · | 5 | · | 6 | · | · | ·
CCCN1CCCCC(NC(=O)c2ccc(Cl)cc2Cl)C1=O (centres undefined) | · | -2 | · | -3 | · | · | ·
O=C(Nc1nnc(CCN2CCCCC2)s1)C1CCCCC1 | 7 | 8 | -3 | -1 | -6 | · | ·
O=C(NCc1nnc(SCC(=O)N2CCCCCC2)o1)c1ccco1 | 0 | 7 | -1 | -1 | 77* | 3 | 6
CCCCN1C(=O)C2(NNc3ccccc3O2)c2ccccc21 (centres undefined) | -168 | -2 | 1 | -4 | 43* | 5 | ·
CC/C(=N/Nc1cccc(C)c1)c1cnnc(SC)n1 | -87 | -6 | 3 | -4 | 46* | 19 | ·
COC(=O)[C@]12C[C@H](CC(=O)NCc3cccc(C(F)(F)F)c3)C(=O)N(Cc3ccco3)C1=C[C@H](COCc1ccccc1)O[C@@H]2C | · | 14 | · | 3 | · | · | ·
